ALOX15B inhib – qHTS Assay for Inhibitors of 15-hLO-2 (15-human lipoxygenase 2); Polyunsaturated fatty acid lipoxygenase ALOX15B (Homo sapiens), O15296; purified 15hLO-2, xylenol orange hydroperoxide absorbance; Potency, µM (top dose mostly 57.1 µM), without a hit: top-dose activity change, negative = inhibition, most hits filed as inhibitors; 110,000 tested, 0.56% active; AID 881, 2007; further: on the % scale 0 is the no-effect control and ±100 the full control effect; nearly all actives have a fitted effect of over 60% in size
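Enzyme 50 nM, AA 45 uM, 25 mM Hepes pH 7.5 + 0.01% Triton X-100; cpd preinc 15 min RT, rxn 90 min RT; stop/detect with 200 uM XO + 300 uM Fe(II) in 50 mM H2SO4, 30 min; A573/A405.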
Tau fil binding – qHTS Assay for Tau Filament Binding | recombinant tau filaments, thioflavin S fluorescence, 15 h; filaments grown with octadecylsulfate alongside compound | Potency, µM (doses to about 57.1 µM), inactives show at the highest dose activity change, negative = inhibition | 71,000 tested, 2% active | AID 596, 2007;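 further: on the % scale 0 is the no-effect control and ±100 the full control effect; actives lower thioflavin S fluorescence by blocking filaments or displacing dye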
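Tau 2 uM in ThS buffer dispensed; compound added; 60 uM ODS added (finals 1 uM tau, 30 uM ODS); 15 h 37 C; fluor ex450/em510.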
ALOX15 inhib – qHTS Assay for Inhibitors of 15-hLO (15-human lipoxygenase); Polyunsaturated fatty acid lipoxygenase ALOX15 (Homo sapiens), P16050; purified 15hLO-1, xylenol orange hydroperoxide absorbance; Potency, µM (titrated, usually from 57.1 µM), inactives show top-dose activity change, negative = inhibition, usual class: inhibitors; 74,000 tested, 1.4% active; AID 887, 2007; further: on the % scale 0 is the no-effect control and ±100 the full control effect; nearly all actives have a fitted effect of over 55% in size
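Compounds were preincubated 15 min at room temperature with 40 nM purified human enzyme (25 mM Hepes pH 7.5, 0.01% Triton X-100); 50 uM arachidonic acid reacted 6 min. Fe-xylenol orange detection, 30 min, absorbance ratio 573/405 nm.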
Casp7 inh – qHTS Assay for Allosteric/Competitive Inhibitors of Caspase-7; P55210; recombinant caspase-7, Ac-DEVD-AFC fluorescence rate; Potency, µM (doses to about 57.5 µM), for inactives: at the highest dose activity change, negative = inhibition, usual class: inhibitors; 75,000 tested, 0.02% active; active means well fitted inhibition curve with a large enough effect in the main read-out, with a control signal flat, not every such curve was filed as active; inconclusive means small, poorly fitted or top-dose-only effect, or a change in a side signal; further: % of control where 0% means no effect
Casp1 inh – qHTS Assay for Allosteric/Competitive Inhibitors of Caspase-1 | Caspase-1 enzyme, Ac-WEHD-AFC fluorogenic rate | Potency, µM (doses to about 57.5 µM), without a hit: top-dose activity change, negative = inhibition, most hits filed as inhibitors | 75,000 tested, 0.03% active | AID 900, 2007;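 further: plate controls were vehicle for no effect and no substrate for full effect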
Hsp90 Hop PPI – qHTS Assay for Disrupters of an Hsp90 Co-Chaperone Interaction | Hsp90 C-terminal peptide / TPR2A (Hop) interaction, human | AlphaScreen TPR2A-His6 binding biotin-Hsp90 C-terminal peptide | Potency, µM (highest dose often 57 µM), for inactives: at the highest dose activity change, negative = inhibition | 71,000 tested, 0.44% active; active means well fitted curve in either direction with a large enough effect; inconclusive means small, poorly fitted or top-dose-only effect, or another doubt; further: on the % scale 0 is the no-effect control and ±100 the full control effect
* = called active by the depositor; i = inactive; ? = inconclusive; / = no result shown; [ ] = dose if it differs, or a comment. Shown are actives, neighbours in structure and some others; about 2.4% of the full set was active somewhere. Unless noted, the call rests on the fitted dose curve; in most records, active means well fitted curve in the direction sought with a large enough effect; inconclusive means small, poorly fitted or top-dose-only effect, or another doubt; inactive means no such curve, though single readings can be large; an effect the other way counts as inactive or inconclusive. Potency means the concentration at half of the fitted maximal effect.

SMILES	ALOX15B inhib	Tau fil binding	ALOX15 inhib	Casp7 inh	Casp1 inh	Hsp90 Hop PPI
O=C(c1ccc2ccccc2c1)N1CCN(c2ccc(O)cc2)CC1	?	-1.9%	3.16µM*	-1.5%	-1.6%	?
Cc1cc2n(n1)C(c1sccc1C)Nc1ccccc1-2 (stereo not drawn)	4.8%	23.2%	-1.3%	-1.6%	1.2%	?
CC(C)(C)c1cc(O)c(C(C)(C)C)cc1O	-17.4%	?	?	0.3%	3.0%	-19.9%
CC1(C)CC(Nc2ccc(Nc3ccccc3)cc2)CC(C)(C)N1	3.98µM*	1.58µM*	?	-0.2%[11.5 µM]	1.9%[11.5 µM]	-9.5%[11 µM]
Cc1noc(C)c1S(=O)(=O)N(CC(=O)Nc1ccc2c(c1)OCO2)c1ccc(C(C)C)cc1	13.1%	27.8%	-1.9%	-2.0%	-2.0%	-0.1%
Cc1n[nH]c(C)c1N1C(=O)c2cccc3cc(Br)cc(c23)C1=O	-10.6%	15.8µM*	?	-1.3%	0.5%	-4.4%
O=C(CN1C(=O)CCC1=O)NCC12CC3CC(CC(C3)C1)C2	16.9%	/	/	/	/	/
O=C(Cn1c(=O)c2c(ncn2Cc2ccccc2)n(Cc2ccccc2)c1=O)N1CCc2ccccc21	4.8%	/	/	/	/	/
O=C(Nc1nc(NC(=O)c2ccco2)n(-c2ccccc2)n1)c1ccccc1	60.2%	/	/	/	/	/
COc1ccc(NC(=O)Nc2cccs2)cc1OC	?	135.8%	20µM*	-8.6%	-6.4%	-24.3%
Cc1onc(-c2ccccc2Cl)c1C(=O)N1CC(C)OC(C)C1 (stereo not drawn)	-2.0%	1.0%	2.6%	-0.6%	0.8%	-0.1%
COc1cccc(-c2cn3nc(C)c(C)nc3n2)c1	14.2%	10µM*	-8.3%	?	/	-3.4%
Cn1cccc1Cc1nnc(SCC(=O)Nc2ccccc2F)n1CCc1ccccc1	/	-1.9%	15.8µM*	-7.3%	-3.5%	-9.3%
COc1ccccc1N1CSC2=C(C#N)C(c3ccc(SC)cc3)CC(=O)N2C1 (stereo not drawn)	20µM*	25.1µM*	3.16µM*	-16.0%	0.4%	-6.1%[2.3 µM]
CCCN(Cc1cc2cc(OC)ccc2[nH]c1=O)C(=O)c1ccncc1	-5.6%	-1.5%	-21.0%	-5.9%	-7.6%	-2.7%
COc1ccc(-c2c(N)nnc3c2[nH]c2ccccc23)cc1OC	22.8%	/	/	/	/	/
C=CCn1c(SCC(=O)Nc2ccc(N(C)C)cc2)nnc1-c1cccc(C)c1	-5.9%	25.1µM*	-17.1%	-1.1%	-1.6%	-13.1%
Oc1cc(O)c2c(c1)O[C@@H](c1ccc(O)c(O)c1)[C@H](O[C@@]1(c3cc(O)c(O)c(O)c3)Oc3cc(O)cc(O)c3[C@H](O)[C@@H]1O)C2	?	0.4%[11.4 µM]	1µM*	-17.2%[11.5 µM]	-0.7%[11.5 µM]	?
CCCCNc1nc(C)nc2c1nc(-c1ccccc1)n2CCN(C)C	50.3%	9.1%	-29.5%	-0.2%	-1.9%	-3.4%
CCOC(=O)c1c(CN2CCOCC2)n(-c2ccccc2)c2cc(Br)c(O)c(CN(C)C)c12	2.6%	/	/	/	/	/
Cn1c(SCC(=O)N2CCOCC2)nnc1-c1cccc(NC(=O)c2ccccc2)c1	-6.3%	6.2%	-3.8%	-5.7%	-1.5%	-3.7%
CC(=O)Nc1ccccc1NC(=O)CC(C)(C)C	1.3%	-0.3%	-2.6%	1.7%	1.8%	-2.0%
COCCn1c(-c2ccco2)nc2nc3ccccc3nc21	5.9%[2.29 µM]	-15.2%	-14.6%	?	/	-1.6%
Cc1cccc(-c2noc(CCc3ccccc3)n2)c1	8.4%	-0.6%	-1.8%	-2.8%	-0.1%	31.6µM*
COc1ccc(C(CNC(=O)c2cc(=O)[nH]c3ccccc23)N2CCCC2)cc1 (stereo not drawn)	4.8%	4.3%	1.8%	0.2%	0.2%	-1.4%
SMILES	ALOX15B inhib	Tau fil binding	ALOX15 inhib	Casp7 inh	Casp1 inh	Hsp90 Hop PPI
COc1ccc(-c2n[nH]c3c2C(c2ccc(OC)c(OC)c2)N(c2ccccc2)C3=O)cc1 (stereo not drawn)	-16.0%	/	/	/	/	/
c1ccc(-c2cccc(N3CC[C@@]4(CCCNC4)C3)c2)cc1	37.9%	12.6µM*	-18.4%	-3.2%	-1.8%	?
CC1=C(C(=O)OCc2ccccc2)C(c2ccc(Cl)cc2)NC(=O)N1CCCCCC(=O)O (stereo not drawn)	-16.6%	5.2%	/	-1.7%	-3.1%	2.1%
CC(C)OCCCn1c(-c2ccco2)nc2nc3ccccc3nc21	-10.9%	15.8µM*	-18.0%	?	/	2.8%
O=C1SC(c2ccccc2)=N/C1=C/c1ccco1	-7.8%	25.1µM*	-18.6%	-15.7%	-9.4%	-3.2%
CC(C)(C)NC[C@@H](O)COc1ccccc1C1CCCC1	35.4%[25.6 µM]	12.6µM*	8.8%[25.6 µM]	2.0%[25.7 µM]	-4.2%[25.7 µM]	-2.6%[26 µM]
CC1=CC(C)(C)N2C(=O)C3(N=C(N)NC(Nc4ccccc4)=N3)c3cc(C)cc1c32 (stereo not drawn)	44.5%	141.9%	25.1µM*	-2.8%	-3.4%	-11.9%
O=C(O)c1cccc(N=Nc2c(S(=O)(=O)O)ccc3c2C(=O)c2ccccc2C3=O)c1O	-18.8%[11.4 µM]	3.16µM*	-11.4%[11.4 µM]	-7.8%[11.5 µM]	-0.8%[11.5 µM]	-16.9%[11 µM]
CCOC(=O)C1C(=O)NC(N2CCN(c3ccccc3)CC2)=NC1c1ccccc1 (stereo not drawn)	-2.0%	/	/	/	/	/
CCCn1c(-c2ccc(F)cc2)nc2c(NCC3CCN(C)CC3)nc(C)nc21	1.8%	22.5%	2.2%	-0.4%	-0.4%	-2.4%
CCOC(=O)c1ccccc1N/C=C1\CCCC1=O	2.7%	2.3%	-5.8%	-6.5%	-7.8%	-1.9%
NC(=O)CSc1nnc(-c2ccc(S(=O)(=O)N3CCCC3)cc2)n1Cc1ccco1	3.5%	11.0%	2.1%	1.8%	1.1%	-7.0%
COc1ccc2nc(N3CCCC3)c(C#N)cc2c1	-6.6%	i	?	?	/	25.1µM*
Clc1ccc(OCc2nc(-c3ccccn3)n[nH]2)cc1	15.3%	13.2%	42.8%	0.0%	0.8%	15.8µM*
O=c1c(O)c(-c2ccc(O)cc2)oc2cc(O)ccc12	-29.2%	-26.7%	-11.1%[25.6 µM]	?	/	4.9%
CC(C)(C)C(=O)Nc1ccc(-c2cn3ccsc3n2)cc1	-8.6%	-5.7%	-3.0%	-1.0%	0.7%	-3.4%
COc1ccc(C)cc1NC(=O)c1ccc(NC(=O)CC2SC(N3CCCC3)=NC2=O)cc1 (stereo not drawn)	7.4%	-9.1%	0.6%	-1.7%	3.3%	-5.6%
CCCc1nc2oc3c(N4CCNCC4)ncnc3c2c2c1CCCC2	35.6%	-0.2%	10.7%	-0.5%	-0.8%	-0.5%
CCCS(=O)(=O)c1c(S(=O)(=O)CCC)c2c(N)cccn2c1C(=O)c1ccc(F)cc1	-12.5%	394.1%	10µM*	-28.1%	?	-26.8%
CCn1c(SCC(=O)Nc2nonc2C)nnc1-c1ccoc1C	10.5%	-3.0%	8.8%	4.9%	-0.7%	-0.6%
